Assay results from the supplement of paper PMC12494721.
Structures can show the parent of a compound that is named as a salt.

Key:
Conditions in all cases: 20 µM; incubation time: 27 h, anaerobic, 37 °C;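 for the amine columns active = adjusted P below 0.05 in both replicates with a change the same way and a mean fold change under 0.8 or over 1.25; inactive = the rest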
[1] = system: Clostridium sporogenes DSM 1664; test: growth (OD595) fold change vs plate DMSO controls (fold change (ratio)); higher = more growth
Procedure, shortened: (§1)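 Each value is the mean of 2 biological replicates, and fold changes above 1.5 were set to NA. The underlying readings were taken at 595 nm from shaken anaerobic mGAM cultures in 96-well plates after 27 h at 37 °C. They were blank-subtracted, corrected for compound background using 20 µM compound solutions in water, and converted to OD with a calibration factor of 5. Growth is the fold change relative to the median of the plate DMSO controls.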

Escherichia coli IAI1 [2] = test: as above
Procedure, shortened: as §1

[3] = system: Klebsiella aerogenes DSM 30053; test: as above
Procedure, shortened: as §1

[4] = system: Ruminococcus gnavus DSM 108212; test: as above
Procedure, shortened: as §1

[5] = system: Klebsiella aerogenes DSM 30053; test: fold change of Histamine concentration vs plate DMSO controls (fold change (ratio)); higher = more amine produced, active = hit call of the paper (significant change in both replicates, either direction)
Procedure, shortened: (§2)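 Using LC–triple-quadrupole MS with dynamic MRM, amines were quantified against external calibration curves and corrected for drift within each batch. Samples were whole anaerobic mGAM cultures of four gut strains, grown 27 h at 37 °C from OD 0.1 before 1:1 dilution, extracted with cold acetonitrile/methanol containing 0.1% formic acid and centrifuged. Compounds were present at 20 µM final (sweeteners at 50 µM final). The numbers are fold changes versus plate DMSO controls, each the mean of 2 biological replicates.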

[6] = system: Clostridium sporogenes DSM 1664; test: fold change of Tryptamine concentration vs plate DMSO controls (fold change (ratio)); higher = more amine produced, active = hit call of the paper (significant change in both replicates, either direction)
Procedure, shortened: as §2

[7] = system: Ruminococcus gnavus DSM 108212; test: as above
Procedure, shortened: as §2

Escherichia coli IAI1 [8] = test: fold change of Putrescine concentration vs plate DMSO controls (fold change (ratio)); higher = more amine produced, active = hit call of the paper (significant change in both replicates, either direction)
Procedure, shortened: as §2

[9] = system: Klebsiella aerogenes DSM 30053; test: as above
Procedure, shortened: as §2

Escherichia coli IAI1 [10] = test: fold change of Cadaverine concentration vs plate DMSO controls (fold change (ratio)); higher = more amine produced, active = hit call of the paper (significant change in both replicates, either direction)
Procedure, shortened: as §2

[11] = system: Klebsiella aerogenes DSM 30053; test: as above
Procedure, shortened: as §2

[12] = system: Ruminococcus gnavus DSM 108212; test: fold change of 2-Phenylethylamine concentration vs plate DMSO controls (fold change (ratio)); higher = more amine produced, active = hit call of the paper (significant change in both replicates, either direction)
Procedure, shortened: as §2

| SMILES | growth [1] | growth (Escherichia coli IAI1 [2]) | growth [3] | growth [4] | fold change of Histamine concentration [5] | fold change of Tryptamine concentration [6] | fold change of Tryptamine concentration [7] | fold change of Putrescine concentration (Escherichia coli IAI1 [8]) | fold change of Putrescine concentration [9] | fold change of Cadaverine concentration (Escherichia coli IAI1 [10]) | fold change of Cadaverine concentration [11] | fold change of 2-Phenylethylamine concentration [12] |
| --- | --- | --- | --- | --- | --- | --- | --- | --- | --- | --- | --- | --- |
| c1ccc2c(c1)cc1ccc3cccc4ccc2c1c34 [Benzo[a]pyrene] | 0.972 | 1.03 | 1.06 | 1.01 | 0.948 (inactive) | 1.03 (inactive) | 1.01 (inactive) | 0.977 (inactive) | 1.01 (inactive) | 1 (inactive) | 1 (inactive) | 1.04 (inactive) |
| COc1cc(OC)nc(NC(=O)NS(=O)(=O)c2ncccc2C(=O)N(C)C)n1 | 1.19 | 1.03 | 1.02 | 1.22 | 0.96 (inactive) | 0.975 (inactive) | 1.01 (inactive) | 0.924 (inactive) | 1.03 (inactive) | 1.01 (inactive) | 1.01 (inactive) | 0.998 (inactive) |
| CCOP(=S)(OCC)Oc1nc(Cl)c(Cl)cc1Cl | 1.13 | 0.998 | 1.04 | 0.945 | 0.882 (inactive) | 1.01 (inactive) | 0.936 (inactive) | 0.986 (inactive) | 1.01 (inactive) | 1.03 (inactive) | 1.02 (inactive) | 0.873 (inactive) |
| O=P1(N(CCCl)CCCl)NCCCO1 (stereo not given) [Cyclophosphamide] | 0.997 | 1.02 | 0.997 | 1.11 | 1.03 (inactive) | 0.997 (inactive) | 1.02 (inactive) | 1.01 (inactive) | 1.01 (inactive) | 1.02 (inactive) | 0.999 (inactive) | 1.03 (inactive) |
| C[C@H](N)[C@H](O)c1ccc(O)c(O)c1 [Levonordefrin] | 1.11 | 0.971 | 1 | 0.976 | 0.953 (inactive) | 1.04 (inactive) | 1.07 (inactive) | 0.904 (inactive) | 0.981 (inactive) | 0.962 (inactive) | 1.01 (inactive) | 1.14 (inactive) |
| COc1cccc(C(=O)NN(C(=O)c2cc(C)cc(C)c2)C(C)(C)C)c1C | 0.988 | 1.01 | 1.01 | 1.17 | 0.994 (inactive) | 0.948 (inactive) | 0.932 (inactive) | 1.03 (inactive) | 0.983 (inactive) | 0.968 (inactive) | 0.986 (inactive) | 0.92 (inactive) |
| O=C(Nc1ccccc1-c1ccc(Cl)cc1)c1cccnc1Cl | 0.923 | 1.02 | 0.996 | 0.965 | 0.953 (inactive) | 0.954 (inactive) | 0.949 (inactive) | 1 (inactive) | 0.985 (inactive) | 0.979 (inactive) | 0.999 (inactive) | 0.916 (inactive) |
| CCCN1C[C@H](CSC)C[C@@H]2c3cccc4[nH]cc(c34)C[C@H]21 [Pergolide mesylate] | 0.995 | 0.953 | 0.998 | 0.982 | 0.953 (inactive) | 0.969 (inactive) | 1.02 (inactive) | 0.968 (inactive) | 0.993 (inactive) | 1.06 (inactive) | 1.01 (inactive) | 1.04 (inactive) |
| CC(CCc1ccccc1)NC(C)C(O)c1ccc(O)cc1 (stereo not given) [Nylidrin] | 0.853 | 1.13 | 1.21 | 1 | 1 (inactive) | 0.986 (inactive) | 0.929 (inactive) | 1.03 (inactive) | 1.05 (inactive) | 0.961 (inactive) | 1.02 (inactive) | 0.902 (inactive) |
| CN/C(=N\[N+](=O)[O-])NCc1cnc(Cl)s1 | 0.943 | 0.968 | 0.989 | 0.944 | 1.01 (inactive) | 0.953 (inactive) | 0.989 (inactive) | 0.98 (inactive) | 1 (inactive) | 1.07 (inactive) | 0.994 (inactive) | 1 (inactive) |
| CN[C@@H]1[C@@H](O)[C@@H](O[C@@H]2[C@@H](O)[C@H](O[C@H]3O[C@H](CN)CC[C@H]3N)[C@@H](N)C[C@H]2N)OC[C@]1(C)O.CN[C@@H]1[C@@H](O)[C@@H](O[C@@H]2[C@@H](O)[C@H](O[C@H]3O[C@H]([C@@H](C)N)CC[C@H]3N)[C@@H](N)C[C@H]2N)OC[C@]1(C)O.CN[C@@H]1[C@@H](O)[C@@H](O[C@@H]2[C@@H](O)[C@H](O[C@H]3O[C@H]([C@@H](C)NC)CC[C@H]3N)[C@@H](N)C[C@H]2N)OC[C@]1(C)O [Gentamicine sulfate] | 1.12 | 1.03 | 0.994 | 1.16 | 0.948 (inactive) | 0.703 (inactive) | 1.08 (inactive) | 1.02 (inactive) | 1.02 (inactive) | 1.02 (inactive) | 1.05 (inactive) | 1.16 (inactive) |
| O=[N+]([O-])c1cc(C(F)(F)F)c(Cl)c([N+](=O)[O-])c1Nc1ncc(C(F)(F)F)cc1Cl | 0.825 | 0.986 | 0.991 | 1.18 | 1.07 (inactive) | 0.464 (inactive) | 0.887 (inactive) | 1.05 (inactive) | 1.05 (inactive) | 1.15 (inactive) | 1.02 (inactive) | 0.826 (inactive) |
| CNC(=O)c1cc(C#N)cc(C)c1NC(=O)c1cc(Br)nn1-c1ncccc1Cl | 1.13 | 0.996 | 0.981 | 1.06 | 1 (inactive) | 1.2 (inactive) | 1.06 (inactive) | 0.935 (inactive) | 0.938 (inactive) | 0.886 (inactive) | 1.02 (inactive) | 1.08 (inactive) |
| CO/N=C(/C(=O)OC)c1ccccc1CO/N=C(\C)c1cccc(C(F)(F)F)c1 | 0.917 | 1.01 | 0.98 | 1.1 | 1.02 (inactive) | 0.956 (inactive) | 0.991 (inactive) | 0.982 (inactive) | 0.987 (inactive) | 0.95 (inactive) | 1.02 (inactive) | 0.951 (inactive) |
| COP(=O)(OC)OC=C(Cl)Cl | 1.05 | 1.03 | 0.995 | 1.07 | 0.89 (inactive) | 1.05 (inactive) | 1.06 (inactive) | 0.985 (inactive) | 0.921 (inactive) | 0.964 (inactive) | 1.06 (inactive) | 1.07 (inactive) |
| O=C(O)C(F)(F)C(F)(F)C(F)(F)C(F)(F)C(F)(F)C(F)(F)F [PFHpA (Perfluoroheptanoic acid)] | 0.939 | 1.01 | 0.994 | 0.995 | 0.997 (inactive) | 1.06 (inactive) | 0.979 (inactive) | 1.03 (inactive) | 1.02 (inactive) | 1.04 (inactive) | 1 (inactive) | 0.98 (inactive) |
| CC(C)c1c(CN(C)C(C)Cc2ccccc2)n(C)n(-c2ccccc2)c1=O (stereo not given) [Famprofazone] | 1.02 | 1.15 | 1.06 | 1.05 | 0.986 (inactive) | 0.954 (inactive) | 1.06 (inactive) | 1.03 (inactive) | 1.02 (inactive) | 0.998 (inactive) | 1.01 (inactive) | 1.02 (inactive) |
| O=c1[nH]c2ccccc2n1CCCN1CCC(n2c(=O)[nH]c3cc(Cl)ccc32)CC1 [Domperidone] | 0.989 | 0.963 | 1.08 | 0.669 | 0.906 (inactive) | 1.03 (inactive) | 0.984 (inactive) | 1.01 (inactive) | 0.951 (inactive) | 1.03 (inactive) | 1 (inactive) | 1.03 (inactive) |
| CN(C)[C@@H]1C(=O)C(C(N)=O)=C(O)[C@@]2(O)C(=O)C3=C(O)c4c(O)cccc4[C@@](C)(O)[C@H]3C[C@@H]12 [Tetracycline hydrochloride] | 0.00861 | 0.0722 | 0.0623 | 0.735 | 0.0521 (active) | 0.024 (active) | 0.799 (inactive) | 0.291 (inactive) | 0.481 (inactive) | 0.148 (active) | 0.411 (inactive) | 0.86 (inactive) |
| COc1ccc(-c2ccccc2)cc1NNC(=O)OC(C)C | 1.14 | 0.997 | 1 | 1.12 | 0.998 (inactive) | 0.997 (inactive) | 0.968 (inactive) | 0.991 (inactive) | 1 (inactive) | 1.03 (inactive) | 0.984 (inactive) | 0.922 (inactive) |
| CC[C@H](C)[C@H]1O[C@]2(C=C[C@@H]1C)C[C@@H]1C[C@@H](C/C=C(\C)[C@@H](O[C@H]3C[C@H](OC)[C@@H](O[C@H]4C[C@H](OC)[C@@H](O)[C@H](C)O4)[C@H](C)O3)[C@@H](C)/C=C/C=C3\CO[C@@H]4[C@H](O)C(C)=C[C@@H](C(=O)O1)[C@]34O)O2.CO[C@H]1C[C@H](O[C@H]2[C@H](C)O[C@@H](O[C@@H]3/C(C)=C/C[C@@H]4C[C@@H](C[C@]5(C=C[C@H](C)[C@@H](C(C)C)O5)O4)OC(=O)[C@@H]4C=C(C)[C@@H](O)[C@H]5OC/C(=C\C=C\[C@@H]3C)[C@]54O)C[C@@H]2OC)O[C@@H](C)[C@@H]1O [Avermectin B1] | 1.13 | 1.06 | 0.967 | 0.91 | 0.906 (inactive) | 0.921 (inactive) | 0.929 (inactive) | 1.06 (inactive) | 0.985 (inactive) | 0.996 (inactive) | 0.995 (inactive) | 0.883 (inactive) |
| NCCc1c[nH]c2ccc(O)cc12 [Serotonin hydrochloride] | 0.937 | 0.985 | 0.99 | 0.934 | 1.1 (inactive) | 1.02 (inactive) | 1 (inactive) | 0.993 (inactive) | 1.08 (inactive) | 1.06 (inactive) | 1.06 (inactive) | 0.93 (inactive) |
| O=C1C2CC=CCC2C(=O)N1SC(Cl)(Cl)Cl (stereo not given) | 0.923 | 1.04 | 0.972 | 0.931 | 1.02 (inactive) | 1.04 (inactive) | 1.04 (inactive) | 1 (inactive) | 0.956 (inactive) | 0.806 (inactive) | 0.999 (inactive) | 1.05 (inactive) |
| COP(N)(=O)SC (stereo not given) | 1.17 | 1.07 | 1.12 | 1.01 | 0.935 (inactive) | 0.998 (inactive) | 1.05 (inactive) | 1.05 (inactive) | 1.01 (inactive) | 0.966 (inactive) | 1.02 (inactive) | 1.06 (inactive) |
| CS(=O)(=O)NC(=O)c1cc(Oc2ccc(C(F)(F)F)cc2Cl)ccc1[N+](=O)[O-] | 0.96 | 0.996 | 1.08 | 1 | 0.93 (inactive) | 0.985 (inactive) | 1.02 (inactive) | 1.04 (inactive) | 1.01 (inactive) | 1.01 (inactive) | 1.02 (inactive) | 0.99 (inactive) |
